Measured values as given in the antibiotic and cytotoxicity screens of Wong et al. (2023).
The whole screen tested about 39,000 compounds, of which about 3,300 (8.5%) were called active. The sample as a whole holds a higher share of actives than the screen did.

Test system: HepG2
Test: cytotoxicity call (relative viability < 0.9)
Conditions: 10 µM

| Compound | cytotoxicity call |
| --- | --- |
| C[C@H]1CN([C@@H](C)CO)C(=O)c2cccc(NC(=O)c3cnccn3)c2O[C@H]1CN(C)C(=O)Nc1ccccc1 | inactive |
| O=C(Nc1nn[nH]n1)C1CCCCC1 | inactive |
| CCO[C@@H]1OC(C(=O)N2CCN(Cc3ccccc3)CC2)=C[C@H](c2ccc(Br)cc2)[C@H]1CCCOC(=O)NCCCCCC(=O)NO | inactive |
| N#Cc1ccccc1C#CCO | inactive |
| CCc1nc2ccc(C(=O)NCCOc3ccc(OC)cc3)cn2c1N(CC)Cc1cccc(Br)c1 | inactive |
| O=C(C[C@H]1CC[C@H]2[C@@H](COC[C@@H](O)CN2Cc2ccccc2F)O1)N[C@H]1CCN(Cc2ccccc2)C1 | inactive |
| CC(C)N1CC=C[C@@]23O[C@@H]4C=CCOC(=O)[C@@H]4[C@H]2C(=O)N([C@@H](C)CO)[C@@H]3C1=O | inactive |
| C[C@H](CO)N1C[C@H](C)[C@@H](CN(C)Cc2ccccc2)Oc2c(NC(=O)CCCCCC(=O)Nc3ccccc3N)cccc2C1=O | inactive |
| Oc1ccc2ccccc2c1 [beta-NAPHTHOL ] | active |
| Cc1ccc(=O)[nH]n1 | inactive |
| N[C@H](CO)C(=O)O | inactive |
| Oc1ccc2ccccc2c1 | inactive |
| COc1ccc(CN(C)C[C@H]2Oc3c(NC(=O)Nc4ccc(C(F)(F)F)cc4)cccc3C(=O)N([C@H](C)CO)C[C@H]2C)cc1 | inactive |
| COC(=O)c1cn(-c2cccc(N)c2)nn1 | inactive |
| COc1ccc(NC(=O)Nc2ccc3c(c2)C(=O)N([C@@H](C)CO)C[C@H](C)[C@H](CN(C)Cc2ccc4c(c2)OCO4)OCCCC[C@@H](C)O3)cc1 | inactive |
| C[C@@H]1CN([C@@H](C)CO)C(=O)c2cc(NC(=O)Nc3ccc(C(F)(F)F)cc3)ccc2O[C@@H](C)CCCCO[C@H]1CN(C)S(=O)(=O)c1ccc(F)cc1 | inactive |
| C[C@H]1CN([C@@H](C)CO)C(=O)c2cc(NC(=O)Nc3ccc(C(F)(F)F)cc3)ccc2O[C@H]1CN(C)C(=O)Nc1cccc2ccccc12 | inactive |
| Nc1ncnc2c1ncn2[C@H]1CCCO1 | inactive |
| C[C@@H]1CCCCO[C@H](CN(C)Cc2ccc(Cl)c(Cl)c2)[C@H](C)CN([C@@H](C)CO)C(=O)c2cc(NS(=O)(=O)c3ccc(F)cc3)ccc2O1 | active |

| Compound | cytotoxicity call |
| --- | --- |
| C[C@@H]1CN([C@@H](C)CO)C(=O)c2cccc(NC(=O)Nc3ccccc3)c2O[C@H]1CN(C)Cc1ccc(C(F)(F)F)cc1 | inactive |
| CN1C(=O)c2cc(NS(=O)(=O)c3ccc(F)cc3)ccc2OC[C@@H]2O[C@@H](CC(=O)NCC(F)(F)F)CC[C@H]21 | inactive |
| CC(C)C[C@@H](NC(=O)CCN)C(=O)O | active |
| CO[C@H]1CN(C)C(=O)c2cc(NC(=O)c3ccccc3)ccc2OC[C@@H](C)N(C(=O)CN(C)C)C[C@H]1C | inactive |
| C[C@@H]1CCCCO[C@H](CN(C)C(=O)Nc2ccc(C(F)(F)F)cc2)[C@H](C)CN([C@H](C)CO)C(=O)c2cc(NS(=O)(=O)c3cccs3)ccc2O1 | inactive |
| O=C1CN(/N=C/c2ccc([N+](=O)[O-])o2)C(=O)N1 | active |
| C[C@@H]1CN([C@H](C)CO)C(=O)c2cc(/C=C/c3ccccc3)cnc2O[C@@H]1CN(C)C(=O)Nc1ccc(C(F)(F)F)cc1 | active |
| CCCN(C)C[C@@H]1Oc2cc(C#Cc3ccc(OC)cc3)ccc2S(=O)(=O)N([C@H](C)CO)C[C@@H]1C | inactive |
| COc1ccc(NC(=O)Nc2ccc3c(c2)CC(=O)N([C@@H](C)CO)C[C@@H](C)[C@H](CN(C)S(=O)(=O)c2cn(C)cn2)O3)cc1 | inactive |
| O=C(Oc1cc(O)cc2c1C[C@@H](OC(=O)c1cc(O)c(O)c(O)c1)[C@@H](c1cc(O)c(O)c(O)c1)O2)c1cc(O)c(O)c(O)c1 | inactive |
| C[C@@H]1CN([C@H](C)CO)C(=O)Cc2cc(NC(=O)C3CC3)ccc2O[C@@H]1CN(C)S(=O)(=O)c1ccc(Cl)cc1 | inactive |
| C[C@@H]1CCCCO[C@@H](CN(C)C(=O)C2CCCCC2)[C@@H](C)CN([C@@H](C)CO)C(=O)c2cc(NC(=O)c3ccccc3)ccc2O1 | inactive |
| C[C@H](CO)N1C[C@H](C)[C@H](CN(C)Cc2ccc(C(=O)O)cc2)Oc2ccc(NC(=O)Nc3ccc(C(F)(F)F)cc3)cc2C1=O | inactive |
| Cc1noc(C)c1S(=O)(=O)N(C)C[C@H]1Oc2ccc(NS(=O)(=O)c3ccc(F)cc3)cc2CC(=O)N([C@@H](C)CO)C[C@@H]1C | inactive |
| C[C@@H]1CN([C@@H](C)CO)S(=O)(=O)c2ccc(-c3cncnc3)cc2O[C@@H]1CN(C)C(=O)c1ccc2c(c1)OCO2 | inactive |
| COc1ccc2c3c([nH]c2c1)[C@H](CO)N(C[C@]13CCN(CC1)CC1CCCCC1)C(=O)Nc1cccc(c1)F | active |
| C[C@H]1CCCCO[C@H](CN(C)Cc2ccc(C(F)(F)F)cc2)[C@@H](C)CN([C@@H](C)CO)C(=O)c2cc(NS(=O)(=O)c3ccccc3)ccc2O1 | inactive |
| C[C@@H]1CCCCO[C@@H](CN(C)Cc2ccc(C(F)(F)F)cc2)[C@@H](C)CN([C@@H](C)CO)C(=O)c2cc(NC(=O)Nc3ccc(C(F)(F)F)cc3)ccc2O1 | inactive |
| Cc1ccc(S(=O)(=O)Nc2ccc3c(c2)CC(=O)N([C@H](C)CO)C[C@H](C)[C@@H](CN(C)S(C)(=O)=O)O3)cc1 | inactive |

| Compound | cytotoxicity call |
| --- | --- |
| CC1=CC(=O)C2=C(C)CCC3C(C)C(=O)OC3C12 (centres undefined) | inactive |
| Cc1ccc2ncccc2c1 | inactive |
| C[C@H](CO)N1C[C@H](C)[C@@H](CN(C)C(=O)Nc2ccc(C(F)(F)F)cc2)Oc2ccc(NC(=O)Nc3cccc4ccccc34)cc2CC1=O | inactive |
| COC(=O)C1=CC(CCCO)=C[C@@H](c2ccc(CN3CCCC3)cc2)N(Cc2sc3ccccc3c2Cl)C=C1C(=O)OC | inactive |
| C[C@@H]1CCCCO[C@@H](CN(C)C(=O)NC2CCCCC2)[C@H](C)CN([C@@H](C)CO)C(=O)c2cc(NC(=O)c3ccccc3)ccc2O1 | inactive |
| COc1ccccc1OCCNCC(O)COc1cccc2[nH]c3ccccc3c12.O=P(O)(O)O (centres undefined) | active |
| Cc1noc(C)c1S(=O)(=O)N(C)C[C@@H]1OCc2cnnn2CCCC(=O)N([C@@H](C)CO)C[C@H]1C | inactive |
| C[C@@H]1CCCCO[C@H](CN(C)Cc2ccc3c(c2)OCO3)[C@H](C)CN([C@H](C)CO)C(=O)c2cc(NC(=O)c3ccccc3)ccc2O1 | inactive |
| C[C@H]1CN([C@@H](C)CO)C(=O)c2cc(NC(=O)CCC(F)(F)F)ccc2O[C@H]1CN(C)Cc1ccc(Oc2ccccc2)cc1 | active |
| COc1cc(OC)c2c(c1Cl)OC1(C2=O)C(O)=CC(=O)CC1C (centres undefined) | inactive |
| COC(=O)C[C@H]1CC[C@@H]2[C@H](COC[C@@H](O)CN2S(=O)(=O)c2ccccc2C)O1 | inactive |
| O=c1[nH]nc(N2CCOCC2)c(=O)[nH]1 | inactive |
| COC(=O)C1=CO[C@@H](O[C@@H]2O[C@H](CO)[C@@H](O)[C@H](O)[C@H]2O)[C@@H]2[C@@](C)(O)[C@@H](OC(=O)/C=C/c3ccc(O)cc3)C[C@]12O | inactive |
| Cc1noc(C)c1S(=O)(=O)Nc1ccc2c(c1)C(=O)N([C@H](C)CO)C[C@@H](C)[C@@H](CN(C)S(=O)(=O)c1ccc(Cl)cc1)O2 | inactive |
| COc1ccc(S(=O)(=O)N(C)C[C@@H]2OCCCC[C@@H](C)Oc3ccc(NC(=O)C4CCCCC4)cc3C(=O)N([C@@H](C)CO)C[C@@H]2C)cc1 | inactive |
| C[C@@H]1CN([C@@H](C)CO)C(=O)c2cc(NC(=O)Nc3ccc(C(F)(F)F)cc3)ccc2O[C@@H]1CN(C)C(=O)Nc1ccc2c(c1)OCO2 | active |
| Cc1noc(C)c1S(=O)(=O)N(C)C[C@H]1OCCCC[C@H](C)Oc2ccc(NC(=O)Nc3ccc(C(F)(F)F)cc3)cc2C(=O)N([C@@H](C)CO)C[C@@H]1C | active |
| Cc1ccnc(NC(=O)Cn2cnc3c2c(=O)n(C)c(=O)n3C)n1 | inactive |
